Most compounds without a hit are left out; they make up all but 9.2% or so of the library.
Rab9 promoter act: activators of Rab9 promoter | Potency, µM (series often up to 9.22 µM), without a hit: top-dose activation, negative = inhibition, usual class: activators | actives 2.8% (n = 320,000) | Huh7 Rab9 promoter-luciferase reporter, luminescence, 24 h; note: % of control where 0% means no effect; nearly all actives have a fitted effect of over 60% in size
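Huh7 reporter line, Rab9 promoter upstream of luciferase. Compound exposure 24 h at 37 °C in reduced-serum medium with 10% FBS. Read-out: luminescence.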
ELG1 DNA repair: ELG1-dependent DNA repair inhibition; HEK293T ELG1-luciferase reporter, luminescence, 16 h; DNA damage induced by 5-fluorouridine; Potency, µM (titrated, usually from 46.1 µM), without a hit: at the top dose activity change, negative = inhibition, most hits filed as inhibitors; actives 2.3% (n = 330,000); AID 504467; note: % is set by controls: 0 for no effect and ±100 for the full control effect; nearly all actives have a fitted effect of over 55% in size
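In this reporter screen, reduction of luminescence relative to DMSO vehicle indicated activity. Compounds and 5-fluorouridine were added together to 2,000 cells per well, incubated for 16 hr at 37 °C, then developed with ONE-Glo.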
NPC1 prom act: activates the NPC1 promoter; Huh7 NPC1 promoter luciferase reporter, 24 h; Potency, µM (highest dose often 9.22 µM), for the others: at the top dose activation, actives largely listed as activators; AID 485313; actives 2.4% (n = 320,000); note: % of control where 0% means no effect; nearly all actives have a fitted effect of over 60% in size
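Readout is luciferase luminescence, reflecting NPC1 promoter activation in stably transfected Huh7 cells after 24 h compound exposure at 37 °C in reduced-serum medium with 10% FBS.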
SMN2 splice up: SMN2 splice variant enhancement; HEK293 SMN2-luciferase splicing reporter, luminescence, 30-36 h; Potency, µM (series often up to 46.1 µM), for the others: at the top dose activity change, positive = activation, actives largely listed as activators; actives 2.8% (n = 210,000); note: % of control where 0% means no effect; nearly all actives have a fitted effect of over 55% in size
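HEK293 cells carry an SMN2 […]–luciferase reporter in which exon 7 inclusion puts luciferase in frame. Cells were plated 10-12 h before compound addition, then incubated 30-36 h at 37C. ONE-Glo luminescence was read; sodium butyrate at 4.5 mM final served as control.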
FLuc counter: counter-screen for miR-21 project: firefly luciferase inhibitors or activators | P08659 | purified FLuc, Km substrates, luminescence inhibition | Potency, µM (top dose mostly 57.5 µM), for inactives: top-dose activity change, negative = inhibition, usual class: inhibitors | actives 6.9% (n = 360,000);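 note: plate controls were vehicle for no effect and reference inhibitor for full effect; nearly all actives have a fitted effect of over 55% in size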
Target sequence (P08659 whole entry, looked up): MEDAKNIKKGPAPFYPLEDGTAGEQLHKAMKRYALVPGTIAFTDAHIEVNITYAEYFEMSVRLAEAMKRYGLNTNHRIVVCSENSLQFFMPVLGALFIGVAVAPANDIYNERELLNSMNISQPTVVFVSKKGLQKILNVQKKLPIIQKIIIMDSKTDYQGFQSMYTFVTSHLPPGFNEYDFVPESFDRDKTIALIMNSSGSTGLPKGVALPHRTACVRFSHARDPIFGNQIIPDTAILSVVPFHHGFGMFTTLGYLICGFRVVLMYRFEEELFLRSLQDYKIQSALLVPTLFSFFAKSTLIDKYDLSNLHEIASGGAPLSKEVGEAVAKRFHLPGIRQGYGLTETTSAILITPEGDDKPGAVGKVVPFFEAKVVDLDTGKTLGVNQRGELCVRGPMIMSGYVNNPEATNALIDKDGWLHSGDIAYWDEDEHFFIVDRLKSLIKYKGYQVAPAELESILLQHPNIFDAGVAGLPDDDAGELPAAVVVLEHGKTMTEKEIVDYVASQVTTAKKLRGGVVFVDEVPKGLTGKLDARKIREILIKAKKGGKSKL
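Biochemical qHTS of compounds, final roughly 60 µM downward over six points, against 10 nM purified firefly luciferase using Km concentrations of substrates (10 uM D-luciferin, 10 uM ATP) in Tris acetate pH 7.5 buffer; luminescence output.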
ELG1 genotoxic: induces genotoxicity in HEK293T cells with luciferase-tagged ELG1; HEK293T ELG1-luciferase reporter, luminescence, 16 h; actives 1.3% (n = 330,000); Potency, µM (titrated, usually from 46 µM), for the others: at the top dose activity change, positive = activation, actives largely listed as activators; AID 504466; note: % of control where 0% means no effect; nearly all actives have a fitted effect of over 60% in size
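Genotoxic stress is detected as increased luminescence from luciferase-tagged ELG1 in HEK293T cells, measured with ONE-Glo after a 16 hr treatment at 37 °C.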
The depositor's hits bear a star; ? = inconclusive; · = not tested or not shown; [ ] = remark or other dose. Calls come from the whole dose curve; as a rule, active = well fitted curve in the direction sought with a large enough effect; inconclusive = small, poorly fitted or top-dose-only effect, or another doubt; inactive = no such curve, though single readings can be large; an effect the other way counts as inactive or inconclusive. Potency is the fitted concentration of half-maximal effect.

SMILES	Rab9 promoter act	ELG1 DNA repair	NPC1 prom act	SMN2 splice up	FLuc counter	ELG1 genotoxic
O=C1NC(=O)N(CCNc2ncc(C(F)(F)F)cc2Cl)C(=O)C1/C=N/OCc1c(F)cccc1Cl (stereo unspecified)	-1%	-29%	-4%	-44%	-5%	1%
C/C=C(/C)C(=O)O[C@H]1C(C)=C2C([C@@H]1OC(=O)CCCCCCC)[C@@](C)(OC(C)=O)C[C@@H](OC(=O)CCC)[C@@]1(O)[C@H]2OC(=O)[C@@]1(C)O (stereo partly specified)	·	·	·	-115%	·	·
Cc1ccc2c(c1N)C(=O)c1ccccc1C2=O	?	?	3.2µM*	?	4.3µM*	?
CC(=O)Nc1ccc(S(=O)(=O)N(C)CCOCc2ccccc2)cc1	-7%	?	0%	-17%	2%	-1%
N[C@@H](CP(=O)(O)O)C(=O)O	·	·	·	-20%[9.22 µM]	·	·
CCC1CN2CCc3cc(OC)c(OC)cc3C2CC1CC1NCCc2cc(OC)c(OC)cc21 (stereo unspecified)	·	·	·	-86%	·	·
N=C1/C(=C\c2ccc(OC(=O)c3ccccc3Cl)cc2)C(=O)N=C2SC(N3CCOCC3)=NN12	4%	12%	14%	·	24µM*	9%
CN(C)C(=O)Oc1ccc(-c2nnco2)cc1	-3%	30%	1%	-5%	-12%	-5%
O=c1[nH]c(=S)[nH]c(O)c1N=Nc1ccc(OC(F)F)cc1	2µM*	?	?	13µM*	5.4µM*	?
CN1C2CCC1/C(=C/c1ccccn1)C(=O)/C2=C\c1ccccn1	-45%	1.8µM*	-31%	-126%	-9%	-23%
Nc1ccccc1C(=O)OCCOc1ccccc1	0.4µM*	?	0.35µM*	7.9µM*	0.6µM*	0.92µM*
C=CCN1C(=O)NC(=O)C(Cc2ccc(OC)c(OC)c2)C1=O (stereo unspecified)	-2%	10%	1%	17%	-5%	-5%
Cc1cccc(N2CCN(C(=O)c3ccc(CNc4c(N5CCC(C)CC5)c(=O)c4=O)cc3)CC2)c1C	1%	?	-6%	-41%	?	-10%
COc1ccc(-c2coc3cc(OC(=O)N4CCOCC4)ccc3c2=O)cc1	?	?	23%	·	24µM*	-7%
CC(=O)O[C@H](CC(=O)O)C[N+](C)(C)C	-5%	-6%	-6%	·	-1%	-10%
COc1ccc(N2C(=O)/C(=C/c3ccc(N(C)C)o3)C(=O)NC2=S)cc1	4%	?	-3%	·	-9%	?
C=CC(=O)OCCN(C)C	·	·	·	11%	·	·
CN(CCc1ccc(Cl)c(Cl)c1)[C@@H]1CCCC[C@@H]1N1CCCC1	·	·	·	-52%	·	·
CCOc1ccc(-c2cc(C(=O)N3CCN(c4cccc(C(F)(F)F)c4)CC3)c3ccccc3n2)cc1	·	·	·	·	2.4µM*	·
Cc1ccc(Cl)cc1N1CCN(C(=O)C2CCCN(S(=O)(=O)c3ccc(Br)s3)C2)CC1 (stereo unspecified)	·	·	·	-32%	1%	·
CCN(CC)C(=O)c1c(C)[nH]c(=S)c(C#N)c1-c1ccco1	-2%	-19%	2%	-52%	?	-18%
O=C(O)[C@H]1C2c3ccccc3C(c3ccccc32)[C@@H]1C(=O)NCC1CC1	·	·	·	-3%[9.22 µM]	·	·
O=C(/C=C/c1ccccc1)C1C(=O)c2ccccc2C1=O	2.2µM*	?	4µM*	10µM*	0.38µM*	15%
COc1ccccc1NC(=O)c1oc2ccccc2c1NC(=O)c1ccccc1C(F)(F)F	·	·	·	-6%	11µM*	·
CC(=O)Nc1ccc(Cc2nc3ccccc3[nH]2)cc1	-1%	10%	1%	?	2%	3%
SMILES	Rab9 promoter act	ELG1 DNA repair	NPC1 prom act	SMN2 splice up	FLuc counter	ELG1 genotoxic
CC[C@@H](CO)NC(=O)[C@H]1C=C2c3cccc4c3c(cn4C)C[C@H]2N(C)C1	·	·	·	-9%	·	·
CCN(CC)c1ccc(/C=C2/C(=O)NC(=O)N(CC3CCCO3)C2=O)cc1 (stereo unspecified)	8%	11%	0%	-6%	17µM*	7%
COC(=O)C(O)(c1ccc(NC(=O)c2cccs2)cc1)C(F)(F)F (stereo unspecified)	?	?	26%	·	15µM*	17%
Cc1ccc2scc(N3CCN(C)CC3)c(=O)c2c1	·	·	·	·	12µM*	·
N[C@H](Cc1ccccc1)c1nn[nH]n1	·	·	·	7%[9.22 µM]	·	·
S=C(S)N1CCCC1	0%[46.1 µM]	17%	4%[46.1 µM]	?	0%	-3%
Cc1ccc(Cl)cc1N1CCN(C(=O)C2CCN(Cc3nc(-c4ccc(Cl)cc4)oc3C)CC2)CC1	·	·	·	-4%	?	·
Nc1ccccc1C(=O)OCCc1ccccc1	0.79µM*	?	1.1µM*	14µM*	1.9µM*	?
NC1=NC([S][Hg][c]2ccc(N)cc2)c2ncn([C@@H]3O[C@H](CO)[C@@H](O)[C@@H]3O)c2N1 (stereo partly specified)	·	·	·	-104%[9.22 µM]	·	·
CC1=C(O)C(=O)[C@@H]2O[C@@H]2C1=O	·	·	·	-10%	·	·
CCOc1ccc2nc(N3CCC(C(=O)N4CCC5(CC4)OCCO5)CC3)sc2c1	?	?	?	·	15µM*	1%
[N-]=[N+]=CC(=O)CC[C@H](N)C(=O)O	·	·	·	1%[9.22 µM]	·	·
O=C1CN=C(c2ccc[nH]2)c2cc(Cl)ccc2N1	-10%	8.2µM*	-7%	·	-1%	-19%
CC(C)(C)c1csc(NC(=O)Nc2ccccc2)n1	1.8µM*	?	4µM*	7.9µM*	3.4µM*	-1%
CCN(CC)c1ccc(/C=C2\C(=O)NC(=S)N(C)C2=O)o1	1.3µM*	?	1.4µM*	·	9.5µM*	21µM*
c1ccc(N=NNc2ccccc2)cc1	·	·	·	10%	·	·
Cc1ccc(Sc2ccc(C=C3C(=O)N(C)C(=O)N(C)C3=O)o2)cc1	25%	13%	1%	-3%	15µM*	6%

From PubChem BioAssay
